Several values for one entry are separate records, joined by “and”; a condition that tells them apart may be missing. Equal values may be shown once. Where a structure was tested more than once in an assay, its records may differ in their call. Activity calls are given as the source filed them. How the source made its calls: active means hit-call score of the fitted dose curve at least 0.9, where 1 is the maximum; inactive means score below 0.9.

Read-out in the assay: Interferon-gamma inducible Protein 10 (IP10), CXCL10 (gene 3627)
As to the kind of experiment: BSK_hDFCGF_IP10: BioMAP Diversity Plus: hDFCGF Assay for Interferon-gamma inducible Protein 10 (IP10) Biomarker Activity (AID 2283053). Conditions: primary human foreskin fibroblasts; actives raise or lower the signal. The protocol: BSK_hDFCGF is a cell-based, multiplexed-readout assay that uses foreskin fibroblast, a human skin primary cell, with measurements taken at 24 hours after chemical dosing in a 96-well plate.BSK_hDFCGF_IP10 is an assay component measured in the BSK_hDFCGF assay. It measures IP-10 antibody related to regulation of gene expression using ELISA technology.Data from the assay component BSK_hDFCGF_IP10 was analyzed into 1 assay endpoint. This assay endpoint, BSK_hDFCGF_IP10, was analyzed with bidirectional fitting relative to DMSO as the negative control and baseline of activity. Using a type of binding reporter, gain or loss-of-signal activity can be used to understand changes in the signaling as they relate to the gene CXCL10. Furthermore, this assay endpoint can be referred to as a primary readout, because this assay has produced multiple assay endpoints where this one serves a signaling function. To generalize the intended target to other relatable targets, this assay endpoint is annotated to the cytokine intended target family, where the subfamily is chemotactic factor.
The levels of cell surface (or secreted, indicated by the prefix "s") biomarker endpoints were measured by ELISA. Overt cytotoxicity to cells in confluent adherent cultures (all systems other than the BT system) was assessed by measuring total protein levels using sulforhodamine B (SRB) staining in parallel cultures at the time of biomarker measurements, indicated as SRB endpoints. For proliferation assays for adherent cell types, individual cell types are cultured at sub-confluence and relative cell numbers quantified by SRB staining at time points optimized for each system (48 h: 3C and CASM3C systems; 72 h: BT and HDF3CGF systems; 96 h: SAg system). SRB was performed by staining cells with 0.1% SRB after fixation with 10% TCA and reading wells at 560 nm.Viability and proliferation of PBMC (T cells) was quantified by Alamar Blue reduction for the SAg and BT systems. For PBMC viability (referred to as PBMC Cytotoxicity within the assay endpoint names), cells were plated (75,000/well in a 96-well plate) and then chemical samples added for 1 h before addition of activators, SEB and TSST-1 (20 ng/mL final concentration each). Cells were incubated for 90 h. Then, Alamar Blue (20 uL/well) (Invitrogen, Cat DAL1100) was added for 6 h, and the plates were read with a fluorescence microplate reader at 546/580 nm (excitation/emission). For PBMC proliferation, cells were plated and activated as above but incubated for only 16 h prior to addition of Alamar Blue. Plates were read after 6 h.
With `CC(=O)OC[C@H]1O[C@@](COC(C)=O)(O[C@H]2O[C@H](COC(C)=O)[C@@H](OC(C)=O)[C@H](OC(C)=O)[C@H]2OC(C)=O)[C@@H](OC(C)=O)[C@@H]1OC(C)=O`, the result was inactive.

In the case of `CCCCCCCCCCCCc1ccccc1`, the outcome was inactive.

For the compound `CC(=O)c1ccc2c(c1)[C@H](NC(=O)c1ccc(F)cc1)[C@@H](O)C(C)(C)O2`, the result was inactive.

For orientation: AC50 means the concentration at which the activity in the assay is half-maximal. Turning to `CC[C@H](C)C(=O)O[C@H]1C[C@@H](C)C=C2C=C[C@H](C)[C@H](CC[C@@H]3C[C@@H](O)CC(=O)O3)[C@H]21`, the AC50 was 35.3 µM (active).

In the case of `O=C(NS(=O)(=O)/C=C/c1ccccc1)c1ccc(F)cc1Cl`, the result was inactive.

With `C=CCCCCCCCCC(=O)O`, the result was inactive.

In the case of `CC[C@H]1OC(=O)[C@H](C)[C@@H](O[C@H]2C[C@@](C)(OC)[C@@H](O)[C@H](C)O2)[C@H](C)[C@@H](O[C@@H]2O[C@H](C)C[C@H](N(C)C)[C@H]2O)[C@](C)(O)C[C@@H](C)C(=O)[C@H](C)[C@@H](O)[C@]1(C)O`, the result was inactive.

For the compound `CC1=CC(=O)CC(C)(C)C1`, the outcome was inactive.

On to `O=c1[nH]c2ccc(S(=O)CCN3CCC(Cc4ccc(F)cc4)CC3)cc2o1` (stereo not given), for which the result was inactive.

For the compound `Cn1c(=O)cc(Oc2ccc(F)cc2F)c2cnc(NCC(C)(C)O)nc21`, the half-maximal activity concentration (AC50) was 1.15 µM (active).

For `COC(=O)c1ccccc1O`, the outcome was inactive.

`O=C(O)c1cccc(Oc2ccccc2)c1`: the result was inactive.

For the compound `CC(=O)OCCC(C)C`, the result was inactive.

Take `O=C1CCCCCN1`: the result was inactive.

Consider `CCCCC(CC)COC(=O)c1ccc(C(=O)OCC(CC)CCCC)cc1` (stereo not given), for which the result was inactive.

On to `Cc1c(-c2cccnc2)c2ccccc2n1CCCCC(=O)O`, for which the result was inactive.

For `CC(C)CCO`, the outcome was inactive.

Turning to `CC(O)CN(CCN(CC(C)O)CC(C)O)CC(C)O` (stereo not given), the outcome was inactive.

`Nc1nc2ncc(CNc3ccc(C(=O)N[C@@H](CCC(=O)O)C(=O)O)cc3)nc2c(=O)[nH]1`: the outcome was inactive.

For the compound `CC(C)c1cccc(C(C)C)c1N1C(=O)c2ccc(O)cc2C1=O`, the AC50 is 27.9 µM (active).

In the case of `O=C(O)CCN(C1(C(=O)NO)CCCC1)S(=O)(=O)c1ccc(Oc2ccc(F)cc2)cc1`, the outcome was inactive.

Regarding `CCNc1ccccc1`, the outcome was inactive.

`CCn1nc(Cc2ccccc2)cc1C1CCN(C[C@H]2C[C@H](N(C)[C@@H](C(=O)O)C(C)C)C[C@@H]2c2cccc(F)c2)CC1`: the outcome was inactive.

With `Cc1[nH]cnc1C[C@H]1CCc2c(C)c3ccccc3n2C1=O`, the outcome was inactive.

Turning to `Cn1cnc([N+](=O)[O-])c1Sc1ncnc2nc[nH]c12`, the AC50 is 4.43 µM (active) and 7.98 µM (active); the result was inactive.

`CCCC(=O)OCC`: the outcome was inactive.

On to `Cc1ccc(S(=O)(=O)O)cc1C`, for which the outcome was inactive.

`CCCCCCCCCCCCCCCO`: the outcome was inactive.

For `CCOCCOCCOCCO`, the result was inactive.

Take `CC(C)=CCCC(C)=CC=O`: the outcome was inactive.

For the compound `Nc1ccc(Nc2ccccc2)cc1`, the result was inactive.

`O=C(O)c1cc(N=Nc2ccc(S(=O)(=O)Nc3ccccn3)cc2)ccc1O`: the outcome was inactive.

`Cc1ccc(O)cc1`: the result was inactive.

For the compound `CCCCC(CC)COC(=O)CCCCCCCCC(=O)OCC(CC)CCCC` (stereo not given), the AC50 is 6.18 µM (active).

For the compound `COc1cccc(-c2ccc(/C=C\CN3CCCCCC3)cc2Cl)c1`, the AC50 is 27.3 µM (active).

For `CC(C)=CCC/C(C)=C\CO`, the outcome was inactive.

In the case of `O=C(CCCCCCCCc1cccnc1)N1CCC(C=C(c2ccccc2)c2ccccc2)CC1`, the AC50 was 9 µM (active).

With `CC(C)=CCCC(C)CCO` (stereo not given), the outcome was inactive.

For `CC1(C)C(=O)N(Br)C(=O)N1Br`, the result was inactive.

For the origin of these results see PubChem BioAssay (EPA / NIEHS).
